Where “and” joins values, the source holds several entries; their conditions need not be identical. Identical values can stand only once. The whole screen tested about 5,500 compounds, of which about 2,000 (36%) were called active. Inconclusive results (about 18%) are left out. Cut-off read from the data, not from the text of the source: active = normalized growth mostly below about 0.91 (no sharp cut-off); inconclusive = no clear call, values can overlap the other calls; inactive = mostly above about 0.92. Some of the results follow.
Experiment: chemical genetic growth profiling, strain panel (AID 1159580);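 note: tested at 20 µM; growth read once vehicle control cultures reached saturation at 30 °C; 1 = growth at the plate median or of vehicle wells; lower values mean less growth of the strain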
Conditions: growth OD

Measured: normalized growth

CC(=O)OC/C=C(C)/C=C/C=C(C)/C=C/C1=C(C)CCCC1(C)C
inactive: S. cerevisiae deletion strains, locus YAL013W, strain DEP1, stronger effect = lower value 1.02 | S. cerevisiae deletion strains, locus YBR021W, strain FUR4, stronger effect = lower value 1.03 | S. cerevisiae deletion strains, locus YBR229C, strain ROT2, stronger effect = lower value 1.02 | S. cerevisiae deletion strains, locus YCL029C, strain bik1, stronger effect = lower value 1 | S. cerevisiae deletion strains, locus YDL035C, strain GPR1, stronger effect = lower value 1.01 | S. cerevisiae deletion strains, locus YDL074C, strain BRE1, stronger effect = lower value 1.03 | S. cerevisiae deletion strains, locus YDL101C, strain DUN1, stronger effect = lower value 1.03 | S. cerevisiae deletion strains, locus YDL134C, strain PPH21, stronger effect = lower value 1 | S. cerevisiae deletion strains, locus YDL185W, strain tfp1, stronger effect = lower value 0.992 | S. cerevisiae deletion strains, locus YDL192W, strain arf1, stronger effect = lower value 0.994 | S. cerevisiae deletion strains, locus YDR101C, strain arx1, stronger effect = lower value 0.988 | S. cerevisiae deletion strains, locus YDR150W, strain NUM1, stronger effect = lower value 1.01 | S. cerevisiae deletion strains, locus YDR162C, strain NBP2, stronger effect = lower value 1.01 | S. cerevisiae deletion strains, locus YDR318W, strain mcm21, stronger effect = lower value 1 | S. cerevisiae deletion strains, locus YDR388W, stronger effect = lower value 0.994 | S. cerevisiae deletion strains, locus YDR502C, strain sam2, stronger effect = lower value 0.996 | S. cerevisiae deletion strains, locus YEL061C, strain CIN8, stronger effect = lower value 1.02 | S. cerevisiae deletion strains, locus YER110C, stronger effect = lower value 0.992 | S. cerevisiae deletion strains, locus YER155C, strain BEM2, stronger effect = lower value 1.02 | S. cerevisiae deletion strains, locus YER167W, strain BCK2, stronger effect = lower value 1.02 | S. cerevisiae deletion strains, locus YGL078C, strain dbp3, stronger effect = lower value 0.982 | S. cerevisiae deletion strains, locus YGL086W, strain mad1, stronger effect = lower value 1 | S. cerevisiae deletion strains, locus YGL248W, strain PDE1, stronger effect = lower value 1.03 | S. cerevisiae deletion strains, locus YGR078C, strain PAC10, stronger effect = lower value 1.04 | S. cerevisiae deletion strains, locus YGR135W, strain pre9, stronger effect = lower value 0.984 | S. cerevisiae deletion strains, locus YGR252W, strain gcn5, stronger effect = lower value 0.982 | S. cerevisiae deletion strains, locus YHR030C, strain SLT2, stronger effect = lower value 1.02 and 1.06 | S. cerevisiae deletion strains, locus YHR079C, strain IRE1 (second series), stronger effect = lower value 1 | S. cerevisiae deletion strains, locus YHR079C, strain IRE1, stronger effect = lower value 1.06 | S. cerevisiae deletion strains, locus YHR094C, strain hxt1, stronger effect = lower value 0.991 | S. cerevisiae deletion strains, locus YHR129C, strain ARP1, stronger effect = lower value 1.02 | S. cerevisiae deletion strains, locus YHR200W, strain rpn10, stronger effect = lower value 0.999 | S. cerevisiae deletion strains, locus YIL066C, strain RNR3, stronger effect = lower value 1.02 | S. cerevisiae deletion strains, locus YIL073C, strain SPO22, stronger effect = lower value 1.02 | S. cerevisiae deletion strains, locus YIL125W, strain kgd1, stronger effect = lower value 0.992 | S. cerevisiae deletion strains, locus YIR030C, strain dcg1, stronger effect = lower value 0.994 | S. cerevisiae deletion strains, locus YJL095W, strain BCK1, stronger effect = lower value 1.05 and 1.04 | S. cerevisiae deletion strains, locus YJL134W, strain LCB3, stronger effect = lower value 1.02 | S. cerevisiae deletion strains, locus YJL168C, strain set2, stronger effect = lower value 0.999 | S. cerevisiae deletion strains, locus YJL187C, strain SWE1 (second series), stronger effect = lower value 1.02 | S. cerevisiae deletion strains, locus YJR043C, strain POL32, stronger effect = lower value 1.02 | S. cerevisiae deletion strains, locus YJR066W, strain TOR1, stronger effect = lower value 0.959 | S. cerevisiae deletion strains, locus YJR075W, strain HOC1, stronger effect = lower value 1.03 | S. cerevisiae deletion strains, locus YKL009W, strain mrt4, stronger effect = lower value 1.01 | S. cerevisiae deletion strains, locus YKL068W, stronger effect = lower value 1 | S. cerevisiae deletion strains, locus YKL085W, strain MDH1 (second series), stronger effect = lower value 0.993 | S. cerevisiae deletion strains, locus YKL085W, strain MDH1, stronger effect = lower value 0.993 | S. cerevisiae deletion strains, locus YKL190W, strain CNB1, stronger effect = lower value 1.01 | S. cerevisiae deletion strains, locus YKR001C, strain vps1, stronger effect = lower value 0.999 | S. cerevisiae deletion strains, locus YLR039C, strain RIC1, stronger effect = lower value 1.05 | S. cerevisiae deletion strains, locus YLR058C, strain SHM2, stronger effect = lower value 1.01 | S. cerevisiae deletion strains, locus YLR102C, strain apc9, stronger effect = lower value 1 | S. cerevisiae deletion strains, locus YLR113W, strain HOG1, stronger effect = lower value 0.981 | S. cerevisiae deletion strains, locus YLR262C, strain YPT6, stronger effect = lower value 1.03 | S. cerevisiae deletion strains, locus YLR268W, strain sec22, stronger effect = lower value 1.01 | S. cerevisiae deletion strains, locus YLR330W, strain CHS5, stronger effect = lower value 1.02 | S. cerevisiae deletion strains, locus YLR342W, strain FKS1 (second series), stronger effect = lower value 0.986 | S. cerevisiae deletion strains, locus YLR371W, strain rom2, stronger effect = lower value 1 | S. cerevisiae deletion strains, locus YLR418C, strain cdc73, stronger effect = lower value 0.986 | S. cerevisiae deletion strains, locus YML016C, strain PPZ1, stronger effect = lower value 1.01 | S. cerevisiae deletion strains, locus YML032C, strain rad52, stronger effect = lower value 0.998 | S. cerevisiae deletion strains, locus YML124C, strain tub3, stronger effect = lower value 0.999 | S. cerevisiae deletion strains, locus YMR078C, strain ctf18, stronger effect = lower value 1.01 | S. cerevisiae deletion strains, locus YMR223W, strain ubp8, stronger effect = lower value 1.01 | S. cerevisiae deletion strains, locus YMR307W, strain GAS1, stronger effect = lower value 0.898 | S. cerevisiae deletion strains, locus YNL067W, strain RPL9B, stronger effect = lower value 1.03 | S. cerevisiae deletion strains, locus YNL183C, strain NPR1, stronger effect = lower value 0.953 | S. cerevisiae deletion strains, locus YNL233W, strain BNI4, stronger effect = lower value 1.05 | S. cerevisiae deletion strains, locus YNL250W, strain rad50, stronger effect = lower value 0.989 | S. cerevisiae deletion strains, locus YNL271C, strain bni1, stronger effect = lower value 0.988 | S. cerevisiae deletion strains, locus YNL298W, strain CLA4, stronger effect = lower value 0.981 | S. cerevisiae deletion strains, locus YNL307C, strain MCK1, stronger effect = lower value 1 | S. cerevisiae deletion strains, locus YNL322C, strain KRE1, stronger effect = lower value 1.02 | S. cerevisiae deletion strains, locus YNR052C, strain pop2, stronger effect = lower value 0.996 | S. cerevisiae deletion strains, locus YOL006C, strain TOP1, stronger effect = lower value 1.06 | S. cerevisiae deletion strains, locus YOL012C, strain htz1 1.19 | S. cerevisiae deletion strains, locus YOL147C, strain pex11, stronger effect = lower value 0.997 | S. cerevisiae deletion strains, locus YOR061W, strain CKA2, stronger effect = lower value 1.01 | S. cerevisiae deletion strains, locus YOR069W, strain VPS5, stronger effect = lower value 1.02 | S. cerevisiae deletion strains, locus YOR136W, strain idh2, stronger effect = lower value 1 | S. cerevisiae deletion strains, locus YOR144C, strain elg1, stronger effect = lower value 0.998 | S. cerevisiae deletion strains, locus YOR184W, strain ser1, stronger effect = lower value 0.998 | S. cerevisiae deletion strains, locus YOR231W, strain MKK1, stronger effect = lower value 1.04 | S. cerevisiae deletion strains, locus YOR316C, strain cot1, stronger effect = lower value 0.999 | S. cerevisiae deletion strains, locus YPL241C, strain CIN2, stronger effect = lower value 1.01 | S. cerevisiae deletion strains, locus YPL256C, strain CLN2, stronger effect = lower value 1.08 | S. cerevisiae deletion strains, locus YPR119W, strain clb2, stronger effect = lower value 1 | S. cerevisiae deletion strains, locus YPR141C, strain kar3, stronger effect = lower value 0.992 | S. cerevisiae deletion strains, locus YPR163C, strain tif3, stronger effect = lower value 0.994 | S. cerevisiae deletion strains, locus YPR167C, strain met16, stronger effect = lower value 1 | S. cerevisiae deletion strains, strain wtn01, stronger effect = lower value 0.995 | S. cerevisiae strains, strain wild type, stronger effect = lower value 1.02

From PubChem BioAssay AID1159580 (chemical genetic matrix, 2015)
